Screening results as filed in PubChem.
Sampled rows, rich in hits. Any-hit rate of the full collection: about 6.7%.
T cruzi growth-1 – blocks T. cruzi growth in NIH3T3 culture | T. cruzi beta-gal in NIH3T3, GalScreen luminescence, 90 h | inhibition, % at 8.34 µM | 5.9% of 77,000 active | AID 624255;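 active = mean inhibition above about 93%, with at least 55% of replicates each passing it, limit read from the data, passing the limit was not always enough; inconclusive = only one of those two conditions holds; inactive = neither condition holds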
C diff HTS – blocks growth of Clostridium difficile; 0.25% of 86,000 active; Clostridium difficile clinical isolate growth, OD600, 24 h; hits give low values; growth activity, negative = inhibition, % at 16 µg/mL (by protocol);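 active = mean growth activity at or below -80% and every replicate also at or below -80%; inconclusive = mean at or below -80% but some replicate above -80%; inactive = mean growth activity above -80%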;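 note: 0% = DMSO wells and -100% = levofloxacin 16 µg/mL wells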
Pf Dd2 inh – blocks growth of Plasmodium falciparum Dd2 parasites; P. falciparum Dd2 growth, SYBR Green, 72 h; hits give low values; activity change, % at 10 µM; 2.3% of 94,000 active; AID 1159554; in the data active = activity change below about -80%; inconclusive = no clear call, values can overlap the other calls
T cruzi growth-2 – inhibitors of T. cruzi proliferation | shares compounds with T cruzi growth-1 | T. cruzi beta-gal in NIH3T3, GalScreen luminescence, 90 h | inhibition, % at 8.35 µM | 72% of 5,600 active | AID 651739;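 active = mean replicate inhibition above about 95% and at least 55% of replicates individually reaching it, limit read from the data; inconclusive = only one of the two criteria is met; inactive = neither criterion is met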
T cruzi growth-3 – Trypanosoma cruzi proliferation inhibition. 21% of 5,600 active. inhibition, % at 2.09 µM. T. cruzi beta-gal in NIH3T3, GalScreen luminescence, 90 h. AID 651740. shares compounds with T cruzi growth-1;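 active = mean inhibition above about 95%, with at least 55% of replicates also reaching it, limit read from the data; inconclusive = meets just one of the two conditions; inactive = meets neither condition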;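 note: plate controls were neutral control median for no effect and positive control median for full effect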
3T3 cytotox – kills mouse NIH/3T3 fibroblasts. NIH/3T3 viability, CellTiter-Glo ATP luminescence, 90 h. AID 651742. shares compounds with T cruzi growth-1. 14% of 5,600 active. cytotoxicity (signal decrease), % at 8.35 µM;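 active = mean signal decrease across replicates above about 35% based on untreated-well scatter, with enough replicates individually passing, limit read from the data; inconclusive = no rule stated though some were filed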;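 note: 0% = median of neutral control wells and 100% = median of positive control wells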
NIH3T3 tox 2 – cytotoxicity in mouse NIH/3T3 fibroblasts; shares compounds with T cruzi growth-1; NIH/3T3 viability, CellTiter-Glo ATP luminescence, 90 h; inhibition, % at 24.9 µM; 56% of 5,600 active;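 active = mean loss of cell viability signal at or above a set limit, and enough replicates individually reaching it; inconclusive = meets only the mean limit or only the replicate share; inactive = meets neither condition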;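 note: 0% = median of neutral control wells and 100% = median of positive control wells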
* marks the source's active call; other numbers are inactive results; ? = inconclusive; / = no result given; ! = not active in a repeat.

SMILES	T cruzi growth-1	C diff HTS	Pf Dd2 inh	T cruzi growth-2	T cruzi growth-3	3T3 cytotox	NIH3T3 tox 2
CC(C)NC[C@H]1[C@H](c2ccc(C3=CCCCC3)cc2)[C@@H](CO)N1C(=O)NC(C)C	98.3*	43.0	-42.0	104.4*	48.4	33.1	104.3*
COc1ccc(S(=O)(=O)N(C)C[C@@H]2OCCCC[C@H](C)Oc3ccc(NC(=O)Nc4ccc(F)cc4)cc3C(=O)N([C@H](C)CO)C[C@@H]2C)cc1	115.2*	5.2	-30.0	101.8*	57.4	-5.3	-7.0
O=C(C[C@@H]1CC[C@@H]2[C@H](COC[C@@H](O)CN2S(=O)(=O)c2ccc(F)cc2)O1)NCC1CC1	16.4	-22.0	-1.5	/	/	/	/
CCCN(C)C[C@@H]1Oc2cc(C#Cc3ccccc3)ccc2S(=O)(=O)N([C@@H](C)CO)C[C@H]1C	26.4	-0.8	-44.0	/	/	/	/
N#C[C@H]1[C@@H](c2ccc(C#CC3CCCCC3)cc2)[C@@H](CO)N1S(=O)(=O)c1ccccc1	88.1	-2.8	?	/	/	/	/
C[C@@H]1CN([C@H](C)CO)C(=O)c2cc(NC(=O)Nc3ccc(F)cc3)ccc2O[C@@H](C)CCCCO[C@H]1CN(C)S(=O)(=O)c1ccc(F)cc1	96.9	-2.0	-71.2	/	/	/	/
C[C@H]1CN([C@@H](C)CO)C(=O)c2cc(-c3ccccc3F)cnc2O[C@@H]1CN(C)C(=O)CN(C)C	13.0	-2.1	18.3	/	/	/	/
C[C@H](CO)N1C[C@H](C)[C@H](CN(C)C(=O)Nc2ccccc2)Oc2ncc(C#CC3CC3)cc2C1=O	58.2	/	-5.9	/	/	/	/
CCc1cnc(N2[C@H](C#N)[C@@H](c3ccc(C#Cc4ccccc4F)cc3)[C@H]2CO)s1	111.4*	0.6	-26.1	103.3*	101.4*	11.2	27.7*
COCCNC(=O)[C@@H]1[C@@H](CO)[C@@H]2Cn3c(ccc(-c4ccccc4OC)c3=O)[C@@H]2N1C(=O)C1CCC1	/	1.8	44.5	/	/	/	/
C/C=C/c1ccc(C2[C@H]3CNC[C@@H]2N3Cc2ccc3c(c2)OCO3)cc1 (stereo partly drawn)	/	5.8	-28.1	/	/	/	/
O=C(CN1CCOCC1)N[C@H]1CC[C@@H](CCn2cc(C3CCCCC3)nn2)O[C@H]1CO	-35.9	-3.6	17.7	/	/	/	/
O=C(C1CCOCC1)N1CC(=O)N2[C@H](C1)[C@H](c1ccc(C#CC3CCCCC3)cc1)[C@@H]2CO	/	43.5	-48.4	/	/	/	/
O=C(C[C@H]1CC[C@H]2[C@@H](COC[C@@H](O)CN2C(=O)Nc2ccc(Cl)c(Cl)c2)O1)NCc1ccc(Cl)cc1	87.8	-68.5	1.5	/	/	/	/
C/C=C/c1cnc2c(c1)C(=O)N([C@@H](C)CO)C[C@@H](C)[C@H](CN(C)S(=O)(=O)c1ccc(F)cc1)O2	60.3	1.1	-24.6	/	/	/	/
COc1ccc(S(=O)(=O)N(C)C[C@@H]2OCCCC[C@@H](C)Oc3ccc(NC(=O)c4ccccc4)cc3C(=O)N([C@@H](C)CO)C[C@@H]2C)cc1	85.1	31.6	-79.4	/	/	/	/
COc1cccc(S(=O)(=O)N(C)C[C@H]2OCc3cn(nn3)CCCC(=O)N([C@@H](C)CO)C[C@@H]2C)c1	116.4*!	1.1	9.0	17.7	9.6	-8.4	-6.7
C[C@H](CO)N1C[C@H](C)[C@H](CN(C)C(=O)Nc2ccccc2)Oc2ccc(NC(=O)CCCCCC(=O)Nc3ccccc3N)cc2C1=O	/	-4.9	31.6	/	/	/	/
C[C@@H]1CN([C@@H](C)CO)C(=O)c2cc(C#Cc3ccccc3F)cnc2O[C@H]1CN(C)C(=O)Cc1ccccc1	119.8*	-5.8	-27.1	111.2*	105.7*	22.4	?
COCC(=O)Nc1ccc2c(c1)OC[C@@H](C)N(Cc1cc(F)ccc1F)C[C@@H](C)[C@H](OC)CN(C)C2=O	47.4	/	-70.9	/	/	/	/
CCCN(C)C[C@@H]1Oc2cc(C#Cc3cccc(F)c3)ccc2S(=O)(=O)N([C@@H](C)CO)C[C@@H]1C	111.2*	10.0	/	113.1*	61.1	7.3	102.5*
CO[C@@H]1CN(C)C(=O)c2cc(NC(=O)c3ccccc3)ccc2OC[C@@H](C)N(C)C[C@@H]1C	-29.0	-22.3	38.9	/	/	/	/
C[C@H](CO)N1C[C@H](C)[C@H](CN(C)S(C)(=O)=O)Oc2ccc(NS(=O)(=O)c3ccc(Cl)cc3)cc2CC1=O	19.1	2.1	16.8	/	/	/	/
O=C(C1CCCC1)N1CCCCN2[C@H](CO)[C@H](c3ccc(C#CC4(O)CCCC4)cc3)[C@H]2C1	103.9*	-9.2	-4.9	109.0*	88.8	12.8	30.1*
O=C(c1cccc(F)c1)N1CCCCN2[C@H](C1)[C@H](c1ccc(/C=C/c3ccccc3)cc1)[C@@H]2CO	110.2*	8.9	22.9	?	12.7	7.1	103.4*
SMILES	T cruzi growth-1	C diff HTS	Pf Dd2 inh	T cruzi growth-2	T cruzi growth-3	3T3 cytotox	NIH3T3 tox 2
O=C(C[C@@H]1C=C[C@H](NC(=O)c2cccnc2)[C@@H](CO)O1)NCc1ccc(Cl)c(Cl)c1	4.3	/	2.0	/	/	/	/
CCCNC(=O)N1CC2(CCN(C(=O)COC)CC2)c2c(n(C)c3cc(OC)ccc23)[C@@H]1CO	/	0.3	11.4	/	/	/	/
Cc1ccc(-c2ccc3c(c2)O[C@@H](CN(C)Cc2ccc(F)cc2)[C@@H](C)CN([C@H](C)CO)S3(=O)=O)cc1	91.8	7.8	-69.1	/	/	/	/
COc1ccc(NC(=O)N(C)C[C@H]2OCc3ccccc3-c3c(n(C)c4ccccc34)C(=O)N([C@H](C)CO)C[C@H]2C)c(OC)c1	9.0	-12.1	-65.7	/	/	/	/
O=C(C[C@@H]1C=C[C@H](NC(=O)Nc2cc(F)ccc2F)[C@@H](CO)O1)NCc1ccccn1	-18.5	-1.8	10.3	/	/	/	/
CN(C)CC(=O)N1[C@@H](C#N)[C@H](c2ccc(C#CC3CC3)cc2)[C@@H]1CO	96.4*	-0.2	-0.4	96.8*	44.9	-19.5	-9.8
COc1ccccc1CN1C[C@H](C)[C@H](OC)CN(C)C(=O)c2cc(NC(C)=O)ccc2OC[C@@H]1C	-23.9	/	13.2	/	/	/	/
CN1c2ccc(-c3ccc(F)cc3)cc2[C@@H]2[C@@H](CCN2C(=O)Cc2cccnc2)[C@H]1CO	115.4*	-0.9	6.0	116.9*	102.9*	-9.1	3.5
